# In the supplement of paper PMC8387472:
# Key:
# Conditions in all cases: mESC; 2uM; 72 h treatment, harvest day 5
# [1] = compound: O=c1cc(N2CCOCC2)oc2c(-c3ccc4c(c3)OCCO4)csc12; experiment: fraction of edited reads among all mapped reads; higher = more Cas9 editing
# [2] = compound: S=c1[nH]cnc2nc[nH]c12 [Mercaptopurine (6-MP)]; experiment: as above
# [3] = compound: S=c1nc[nH]c2nc[nH]c12 [6-Mercaptopurine (6-MP) Monohydrate]; experiment: as above
# [4] = compound: CC(=O)O/N=C1\C(=O)N(Cc2cc(Cl)ccc2Cl)c2ccc(Cl)cc21; experiment: fraction of microhomology deletions among edited reads; higher = more MH deletions
# [5] = compound: CC(C)(C#N)c1ccc(N2C(=O)OCc3cnc4ccc(-c5cnc6ccccc6c5)cc4c32)cc1; experiment: as above
# [6] = compound: CCCCOc1c(C(=O)c2c(F)cc(C)cc2F)c[nH]c2nncc1-2; experiment: as above
# [7] = compound: CCN1CCN(CC(=O)Nc2ccc(-c3cccc4c(=O)cc(N5CCOCC5)oc34)c3sc4ccccc4c23)CC1; experiment: as above
# [8] = compound: CCc1c2c(nc3ccc(OC(=O)N4CCC(N5CCCCC5)CC4)cc13)-c1cc3c(c(=O)n1C2)COC(=O)[C@]3(O)CC [Irinotecan HCl Trihydrate]; experiment: as above
# [9] = compound: CCn1c(=O)c(-c2ccc(Cl)cc2Cl)cc2cnc(Nc3ccc(N4CCNCC4)c(F)c3)nc21; experiment: as above
# [10] = compound: CNc1ccc([N+](=O)[O-])c(Nc2ccc3[nH]ncc3c2)n1; experiment: as above
# [11] = compound: CO[C@H]1/C=C/O[C@@]2(C)Oc3c(C)c(O)c4c(O)c(c(/C=N/N5CCN(C6CCCC6)CC5)c(O)c4c3C2=O)NC(=O)/C(C)=C\C=C\[C@H](C)[C@H](O)[C@@H](C)[C@@H](O)[C@@H](C)[C@H](OC(C)=O)[C@@H]1C [Rifapentine]; experiment: as above
# [12] = compound: COc1ccccc1-c1cc(Nc2cccc(CS(N)(=O)=O)c2)ncn1; experiment: as above
# [13] = compound: C[C@@H]1CN(CC(=O)Nc2ccc3c(c2)Cc2cccc(-c4cc(=O)cc(N5CCOCC5)o4)c2S3)C[C@H](C)O1; experiment: as above
# [14] = compound: Cc1cc(C)nc(SCC(=O)Nc2ncc(Cc3cccc4ccccc34)s2)n1; experiment: as above
# [15] = compound: Cc1cccc(CC(=O)N2CCc3c2ccc(-c2cn(C)c4ncnc(N)c24)c3F)n1; experiment: as above
# [16] = compound: NC(=O)c1ccc2nc(-c3ccc(Oc4ccc(Cl)cc4)cc3)[nH]c2c1 [Chk 2 inhibitor II (BML-277)]; experiment: as above
# [17] = compound: Nc1cc(F)ccc1NC(=O)c1ccc(CNC(=O)/C=C/c2cccnc2)cc1 [Tucidinostat (Chidamide)]; experiment: as above
# [18] = compound: Nc1nc2[nH]cc(CCc3ccc(C(=O)N[C@@H](CCC(=O)O)C(=O)O)cc3)c2c(=O)[nH]1 [Pemetrexed]; experiment: as above
# [19] = compound: Nc1ncnc2c1c(-c1cnc3[nH]ccc3c1)nn2C1CCCC1; experiment: as above
# [20] = compound: O=C(c1cccc(Cl)c1F)N1CCN(Cc2cccc(Nc3nccs3)n2)CC1; experiment: as above
Target,fraction of edited reads among all mapped reads [1],fraction of edited reads among all mapped reads [2],fraction of edited reads among all mapped reads [3],fraction of microhomology deletions among edited reads [4],fraction of microhomology deletions among edited reads [5],fraction of microhomology deletions among edited reads [6],fraction of microhomology deletions among edited reads [7],fraction of microhomology deletions among edited reads [8],fraction of microhomology deletions among edited reads [9],fraction of microhomology deletions among edited reads [10],fraction of microhomology deletions among edited reads [11],fraction of microhomology deletions among edited reads [12],fraction of microhomology deletions among edited reads [13],fraction of microhomology deletions among edited reads [14],fraction of microhomology deletions among edited reads [15],fraction of microhomology deletions among edited reads [16],fraction of microhomology deletions among edited reads [17],fraction of microhomology deletions among edited reads [18],fraction of microhomology deletions among edited reads [19],fraction of microhomology deletions among edited reads [20]
"4.0 (DMSO control at this site: 1-bp insertion 0.146, MH deletion 0.523, edited 0.125) ACGCCTTAGTGCACGAGTGACGGGATAATGTGGTCTCAGGTAATTGATAGGCTTCCAACTT",0.0874,0.174,0.122,0.582,0.526,0.507,0.635,0.564,0.591,0.527,0.592,0.535,0.319,0.545,0.492,0.575,0.482,0.504,0.501,0.475
"7.0 (DMSO control at this site: 1-bp insertion 0.128, MH deletion 0.374, edited 0.098) TACTCAACCGAGACCTACGCGAACCGAAATCGTATGCCGGTGCGCAAGCAGGGCTGGCGTC",0.067,,0.0891,0.489,0.456,0.404,0.477,0.484,0.417,0.442,0.414,0.393,0.324,0.45,0.441,0.38,0.427,0.536,0.425,0.394
"41.0 (DMSO control at this site: 1-bp insertion 0.022, MH deletion 0.754, edited 0.115) AAAGAGACAGCAGGTATGAATCCATCTTCCTGACCCTTGGGACCAGCCGGGGCAGTGAAGC",0.0713,0.161,0.116,0.745,0.754,0.717,0.792,0.729,0.738,0.742,0.699,0.733,0.67,0.703,0.715,0.742,0.709,0.678,0.722,0.694
"5.0 (DMSO control at this site: 1-bp insertion 0.214, MH deletion 0.567, edited 0.105) CGCTGACCCGAGACCTACGCGAACCGAAATCGGCGACCGGTGCGCAAGCAGGGCTGGCGTC",0.0695,0.151,0.0997,0.593,0.605,0.588,0.705,0.563,0.617,0.552,0.578,0.519,0.353,0.571,0.568,0.58,0.526,0.565,0.512,0.537
23.0 AGAACAAAGCGCTCATATAACGATATGGGGGGTTATGGGGGGTTGAATTGCTTCAGCACGA,,,,,,,,,,0.88,,,,,,,,,,0.856
"31.0 (DMSO control at this site: 1-bp insertion 0.315, MH deletion 0.329, edited 0.026) ACCTCCACAGGCTGGGTGGCCCGGAGGCTGGGCGGCCCGGAGGCTGGGCTGGGCGAGTATC",0.0134,0.0491,0.0301,0.32,0.349,0.458,0.276,0.519,0.5,0.405,0.467,0.487,,0.512,,,0.459,0.605,0.333,0.391
"39.0 (DMSO control at this site: 1-bp insertion 0.328, MH deletion 0.371, edited 0.204) CTGCACAGTCACTTAGGATAGGAGAAGATGATGTATAGGGTTTAGTGGGAGATGTTGCAAG",0.121,0.243,0.167,0.412,0.405,0.358,0.539,0.384,0.367,0.332,0.414,0.303,0.105,0.361,0.372,0.372,0.287,0.407,0.286,0.32
"28.0 (DMSO control at this site: 1-bp insertion 0.035, MH deletion 0.77, edited 0.142) TGGTTCTTCCTTTGTAGAGAGTGTTCATCTGGGAATCTGGGACTTGGATGAGACAATCATT",0.0926,0.18,0.117,0.789,0.793,0.767,0.818,0.763,0.774,0.774,0.794,0.755,0.768,0.777,0.747,0.768,0.739,0.737,0.748,0.76
"17.0 (DMSO control at this site: 1-bp insertion 0.112, MH deletion 0.348, edited 0.058) CCATAGCGCGATAAATATGACGGCTCATCCTGTATGACGGCTCATCCTGTATCAACTGTCC",0.037,0.0873,0.069,0.396,0.391,0.416,0.509,0.411,0.358,0.402,0.43,0.378,0.243,0.444,0.409,0.35,0.38,0.474,0.39,0.409
"1.0 (DMSO control at this site: 1-bp insertion 0.521, MH deletion 0.323, edited 0.141) GTGTCACAGTGCACGAGTGACGGGATAATGTGCTGACAGGTAATTGATAGGCTTCCAACTT",0.0814,0.187,,0.293,0.269,0.238,0.461,0.246,0.293,0.218,0.256,0.224,0.0962,0.248,0.227,0.243,0.215,0.342,0.163,0.209
